In general, inhibition refers to the relative decrease from the control value, in per cent.

Consider 14 compounds from PubChem BioAssay.

Assay [1] is described as follows: inhibitors of TNFa-induced NFkB p65 translocation, primary screen, imaging, HUVEC, MLSMR starter and 10KST1 sets (AID 438;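 active means inhibition above 20% together with a positive visual image hit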;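 further: compound added about 3h40 before a 20 min TNFalpha stimulation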;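 on inhibition: signal is the nuclear over cytoplasmic p65 intensity ratio per well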). As to conditions: HUVEC TNFa-induced p65 nuclear translocation; cell count: measured here: nuclei count (cytotoxicity indicator), at 2.08 µM; inhibition: at 2 µM, stronger effect = higher value, 0% TNFa-plus-vehicle, 100% no-TNFa wells.
Assay [2] is described as follows: inhibitors of mutant huntingtin aggregation, primary screen, imaging, exon1htt(103Q)mCFP cells, high-content imaging (AID 483;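 active means visual image review flags a hit and inhibition of aggregation exceeds 20%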;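 further: compound exposure lasted 3 days before fixation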;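 on nuclei count: percent of the per-plate median nuclei count of sample wells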). To be noted: exon1htt(103Q)mCFP cell line, aggregate imaging, at 2 µM; inhibition of aggregation: stronger effect = higher value; nuclei count: measured here: cell count, toxicity.
The nature of assay [3]: inhibitors of E-selectin induction by TNFa, primary screen, imaging, HUVEC, immunofluorescence, MLSMR starter and 10KST1 sets (AID 487;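 active means visually confirmed hit in the image check and inhibition above 20%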;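 on inhibition: signal is fraction of cell area covered by stained E-selectin grains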;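 on nuclei count: 100% = median nuclei count of all wells on the same plate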). As to conditions: HUVEC TNFalpha-induced E-selectin immunofluorescence imaging, at 2 µM; inhibition: stronger effect = higher value; nuclei count: measured here: cell number, toxicity.
The target of assay [4] is Voltage-gated potassium channel subunit beta-2 (Rattus norvegicus) (UniProt P62483). The assay can be described thus: KvBeta enzyme negative modulators, primary screen, biochemical, NADPH fluorescence (AID 622;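 active means fluorescence slope higher than the sample average by over 3 SD, cut at about -0.22 in these data, passing the limit was not always enough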;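 further: slope of raw intensity against log time taken from 70 to 1610 s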). To be noted: recombinant KvBeta, 4-cyanobenzaldehyde reduction, at 10 µM, stronger effect = higher value.
Assay [5] has the same target. Put plainly: KvBeta positive modulators, primary screen, biochemical, NADPH fluorescence (AID 623;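 active means NADPH fluorescence slope more negative than the mean of all samples by about 3 SD, 99.7% confidence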;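 further: fluorescence intensity change per second fitted from 20 to 320 s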). To be noted: Recombinant KvBeta, NADPH fluorescence decrease slope, 10 min; at 10 µM; stronger effect = lower value.
For assay [6], the target named is Alpha-2C adrenergic receptor (Homo sapiens) (UniProt P18825). The assay can be described thus: modulators of alpha2C/GIRK thallium flux, primary screen, cell-based, HEK293 alpha2C/GIRK1/2 (AID 624;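 active means fluorescence slope after compound addition differing from the mean of all screened samples at 99.7% confidence, in either direction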;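 further: slope of fluorescence ratio to pre-addition baseline per second over 15 to 24 s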). To be noted: thallium flux BTC fluorescence, at 10 µM, actives lie on both sides.
The nature of assay [7]: inhibitors of Sendai virus-induced IRF3 signaling, primary screen, TLR/RLR signaling modifier project, cell-based, Sendai virus stimulus, luciferase, 10K MLSCN set (AID 602276).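 Further: firefly luciferase from ISG56 promoter only with Renilla not read in this screen; 0% = Sendai virus plus DMSO and 100% = medium plus DMSO without virus.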 To be noted: HEK293 RL24 IRF3 luciferase reporter, at 10 µM, stronger effect = higher value. (In general: In a reporter assay the amount or activity of a reporter protein is the signal.)
Assay [8] can be described thus: inhibitors of poly I:C-induced TLR3 signaling, primary screen, cell-based, poly I:C stimulus, luciferase, 10K MLSCN set (AID 602277;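 active means inhibition of the reporter signal at or above 50%; inactive means inhibition below 50%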). To be noted: HEK293-TLR3 RL24 IRF3 luciferase reporter, at 10 µM, stronger effect = higher value.

Structures are written as SMILES. Calls of active or inactive are those of the source.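 How the source made its calls, unless noted: active means inhibition at or above 50% at 10 µM; inactive means inhibition below 50%.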

Alpha-2C adrenergic receptor (Homo sapiens), sequence (P18825 whole entry, looked up): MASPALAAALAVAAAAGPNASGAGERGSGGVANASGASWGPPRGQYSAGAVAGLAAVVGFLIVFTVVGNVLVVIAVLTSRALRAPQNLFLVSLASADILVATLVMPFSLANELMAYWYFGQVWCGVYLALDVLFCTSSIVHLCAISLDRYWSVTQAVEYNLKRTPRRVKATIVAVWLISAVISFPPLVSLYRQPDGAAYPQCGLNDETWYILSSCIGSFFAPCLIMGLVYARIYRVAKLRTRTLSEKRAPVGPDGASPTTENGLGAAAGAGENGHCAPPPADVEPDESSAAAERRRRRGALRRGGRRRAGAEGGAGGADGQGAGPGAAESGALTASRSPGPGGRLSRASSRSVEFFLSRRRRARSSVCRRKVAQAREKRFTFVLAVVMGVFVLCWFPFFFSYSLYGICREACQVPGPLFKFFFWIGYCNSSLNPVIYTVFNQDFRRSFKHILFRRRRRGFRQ
Voltage-gated potassium channel subunit beta-2 (Rattus norvegicus), sequence (P62483 whole entry, looked up): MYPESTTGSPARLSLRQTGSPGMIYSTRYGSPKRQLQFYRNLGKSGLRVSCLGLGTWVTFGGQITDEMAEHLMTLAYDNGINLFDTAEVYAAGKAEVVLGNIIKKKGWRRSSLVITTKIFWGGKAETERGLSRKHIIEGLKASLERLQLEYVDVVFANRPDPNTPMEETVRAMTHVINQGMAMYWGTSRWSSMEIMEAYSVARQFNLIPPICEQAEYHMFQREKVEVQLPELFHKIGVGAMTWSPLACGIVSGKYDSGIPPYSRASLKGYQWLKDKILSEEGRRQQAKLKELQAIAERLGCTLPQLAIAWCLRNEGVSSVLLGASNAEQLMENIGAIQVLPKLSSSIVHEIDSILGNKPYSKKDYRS

As to `CCOP(=O)(c1ccc(N(C)C)cc1)C(O)c1ccccc1OC` (centres undefined), the cell count in assay [1] came to 728. Besides, the inhibition in assay [1] was -5.5% (inactive); in assay [3], -31.9% (inactive); in assay [7] it was 1.78% (inactive); in assay [8], 10.6% (inactive). Besides, the inhibition of aggregation in assay [2] was -2.8% (inactive). For the same compound, the nuclei count in assay [2] was 113%; in assay [3] it was 116%. For the same compound, the fluorescence slope in assay [4] is -0.387 (inactive). For the same compound, the NADPH fluorescence slope in assay [5] is 4.7e-05 (inactive). Moreover, the slope in assay [6] was 0.00598 (inactive).
On to `CCCCOCCCNC(=O)c1ccccc1OCC`, for which, in assay [1], the cell count was 365. Besides, the inhibition in assay [1] was 8.5% (inactive); in assay [3], 33.7% (inactive); in assay [7] it was 11.1% (inactive); in assay [8] it was 7.39% (inactive). In assay [2], the inhibition of aggregation was 0.7% (inactive). Moreover, the values for the nuclei count in assay [2] and in assay [3] were 111% and 116%, respectively. In addition, the fluorescence slope in assay [4] is -0.317 (inactive). In addition, the NADPH fluorescence slope in assay [5] was -6.3e-05 (inactive). Also, the slope in assay [6] is 0.00615 (inactive).
Regarding `Cc1cc2oc(=O)cc(C)c2c(=O)o1`, the cell count in assay [1] was determined as 411. Moreover, the inhibition was -15.8% (inactive) in assay [1], -2.6% (inactive) in assay [3], -5.14% (inactive) in assay [7] and -17.4% (inactive) in assay [8]. Moreover, the inhibition of aggregation in assay [2] was -0.8% (inactive). In addition, the nuclei count is 105% in assay [2] and 115% in assay [3]. Further, in assay [4], the fluorescence slope was -0.391 (inactive). In addition, in assay [5], the NADPH fluorescence slope is 3.6e-05 (inactive). In assay [6], the slope is 0.00528 (inactive).
Consider `COC(=O)c1ccccc1NC(=O)N1CCCC1`, for which the cell count in assay [1] stood at 380. Further, the inhibition in assay [1] is -0.9% (inactive); in assay [3] it was -45.5% (inactive); in assay [7] it was -4.5% (inactive); in assay [8], 0.116% (inactive). Besides, in assay [2], the inhibition of aggregation is 0.5% (inactive). Also, the nuclei count in assay [2] stood at 99.5%; in assay [3] it was 115%. For the same compound, the fluorescence slope in assay [4] was -0.434 (inactive). Besides, in assay [5], the NADPH fluorescence slope was -3.7e-06 (inactive). Besides, the slope in assay [6] is 0.00581 (inactive).
For `COc1cc(NC(=O)Nc2cccc(Cl)c2)c(OC)cc1NC(=O)CN1CCCCC1`, the cell count in assay [1] was 709. The inhibition was -15.2% (inactive) in assay [1], -45.1% (inactive) in assay [3], 14.5% (inactive) in assay [7] and -1.73% (inactive) in assay [8]. The inhibition of aggregation in assay [2] is 1% (inactive). Also, the nuclei count in assay [2] was 126%; in assay [3] it was 132%. In addition, the fluorescence slope in assay [4] was -0.407 (inactive). The NADPH fluorescence slope in assay [5] is -4e-05 (inactive). In assay [6], the slope is 0.00392 (inactive).
Turning to `CCOC(=O)Cn1nc(-c2ccc(Cl)cc2)cc1N`, the cell count in assay [1] came to 285. The inhibition in assay [1] was 15.6% (inactive); in assay [3], -2.9% (inactive); in assay [7], -5.22% (inactive); in assay [8], -25.8% (inactive). The inhibition of aggregation in assay [2] is -12% (inactive). Also, the nuclei count is 99.9% in assay [2] and 111% in assay [3]. The fluorescence slope in assay [4] was -0.501 (inactive). In addition, in assay [5], the NADPH fluorescence slope was -8.2e-05 (inactive). Further, the slope in assay [6] was 0.00497 (inactive).
As for `N#Cc1cnc(SCC(=O)c2ccccc2)nc1N`, the cell count in assay [1] turned out to be 682. Moreover, the inhibition in assay [1] was -10.7% (inactive); in assay [3] it was -20.8% (inactive); in assay [7], 4.13% (inactive); in assay [8], -24.8% (inactive). Moreover, in assay [2], the inhibition of aggregation is 8.2% (inactive). The results for the nuclei count in assay [2] and in assay [3] were 63.1% and 120%, respectively. Further, in assay [4], the fluorescence slope was -0.402 (inactive). Further, the NADPH fluorescence slope in assay [5] is -2.9e-05 (inactive). Moreover, the slope in assay [6] is 0.00488 (inactive).
`CCOC(=O)/C=C1\SCC(=O)N1Cc1ccc(Br)cc1`: the cell count in assay [1] was 562. Also, the inhibition is -4.8% (inactive) in assay [1], -49.7% (inactive) in assay [3], 10.8% (inactive) in assay [7] and 20% (inactive) in assay [8]. Moreover, the inhibition of aggregation in assay [2] is -14.9% (inactive). Also, the nuclei count turned out to be 96% in assay [2] and 116% in assay [3]. Besides, in assay [4], the fluorescence slope is -0.462 (inactive). The NADPH fluorescence slope in assay [5] is -0.000366 (inactive). Besides, in assay [6], the slope was 0.00633 (inactive).
With `N#Cc1c2n(c(=O)[nH]c1=O)CCCCC2`, the cell count in assay [1] was 270. The inhibition in assay [1] was 14.4% (inactive); in assay [3], 16.1% (inactive); in assay [7], -7.37% (inactive); in assay [8] it was 0.231% (inactive). Besides, the inhibition of aggregation in assay [2] is 18.2% (inactive). Further, the nuclei count in assay [2] worked out at 113%; in assay [3], 110%. Also, the fluorescence slope in assay [4] is -0.5 (inactive). In addition, in assay [5], the NADPH fluorescence slope is -0.000252 (inactive). Further, the slope in assay [6] is 0.00665 (inactive).
In the case of `CCOc1ccc(CNC(=O)C2CCCN(S(C)(=O)=O)C2)cc1OC` (centres undefined), the cell count in assay [1] worked out at 664. Besides, the inhibition is -7.1% (inactive) in assay [1], -95.3% (inactive) in assay [3], 9.09% (inactive) in assay [7] and 12% (inactive) in assay [8]. Besides, in assay [2], the inhibition of aggregation was 11.9% (inactive). The nuclei count was 84% in assay [2] and 136% in assay [3]. Also, the fluorescence slope in assay [4] is -0.356 (inactive). The NADPH fluorescence slope in assay [5] was -1.3e-05 (inactive). In addition, the slope in assay [6] was 0.00564 (inactive).
Take `COCCNC(=O)CN1C(=O)CSc2ncccc21`: the cell count in assay [1] was found to be 673. In addition, the inhibition in assay [1] is -6.7% (inactive); in assay [3], -62.1% (inactive); in assay [7], 11.1% (inactive); in assay [8] it was 28.9% (inactive). The inhibition of aggregation in assay [2] was -43.1% (inactive). Also, the nuclei count in assay [2] stood at 115%; in assay [3] it was 117%. Besides, in assay [4], the fluorescence slope was -0.413 (inactive). The NADPH fluorescence slope in assay [5] was -1.6e-05 (inactive). For the same compound, the slope in assay [6] was 0.00576 (inactive).
For the compound `COC(=O)c1ccccc1NC(=O)C1CCN(S(=O)(=O)c2cc(C)ccc2OC)CC1`, in assay [1], the cell count was 607. The inhibition was 3.6% (inactive) in assay [1], -76.8% (inactive) in assay [3], 18.9% (inactive) in assay [7] and 28.7% (inactive) in assay [8]. The inhibition of aggregation in assay [2] was -20.2% (inactive). Also, the nuclei count was determined as 111% in assay [2] and 123% in assay [3]. Also, in assay [4], the fluorescence slope was -0.454 (inactive). Also, the NADPH fluorescence slope in assay [5] was -2.4e-07 (inactive). For the same compound, the slope in assay [6] was 0.00507 (inactive).
Regarding `Cc1nnc(SCC(=O)N2CCN(S(=O)(=O)c3ccccc3)CC2)[nH]c1=O`, in assay [1], the cell count was 711. For the same compound, the inhibition in assay [1] was 9.4% (inactive); in assay [3], -39.5% (inactive); in assay [7] it was 3.92% (inactive); in assay [8] it was 13.4% (inactive). Also, in assay [2], the inhibition of aggregation is 7.1% (inactive). In addition, the nuclei count was found to be 103% in assay [2] and 127% in assay [3]. Besides, the fluorescence slope in assay [4] was -0.509 (inactive). Also, the NADPH fluorescence slope in assay [5] is -6e-05 (inactive). The slope in assay [6] is 0.00552 (inactive).
On to `COc1ccc(C(=O)N2CCN(c3nc4cc(C)ccc4cc3C#N)CC2)c(OC)c1`, for which the cell count in assay [1] came out at 383. Besides, the inhibition in assay [1] is 7.6% (inactive); in assay [3] it was -49.6% (inactive); in assay [7] it was 14.5% (inactive); in assay [8], 22% (inactive). For the same compound, in assay [2], the inhibition of aggregation is -9.9% (inactive). Also, the nuclei count came out at 102% in assay [2] and 115% in assay [3]. Also, the fluorescence slope in assay [4] was -0.595 (inactive). Further, the NADPH fluorescence slope in assay [5] was -2.2e-05 (inactive). For the same compound, in assay [6], the slope was 0.00559 (inactive).
